Screen size: about 1,500 compounds; about 1,400 (93%) were called active. No rule for the calls is given here. The set was probably picked from earlier hits. Only a sample is shown. Measured potencies and affinities stand elsewhere.
assay: viability of PTEN-deleted HCT116 cells – cell-based, HCT116 PTEN knockout, dose response (AID 1047); conditions: CellTiter-Glo, 60 h; series mostly up to 30 µM; viability: at the top concentration

| Compound | viability |
| --- | --- |
| CCCNC(=O)OC[C@H]1O[C@H](CCO/N=C/[C@@H](NS(=O)(=O)c2ccc(C)cc2)[C@H](C)/C=C/CC(=O)OC)C=C[C@@H]1Oc1ccc(OC)cc1 | 80.8% (inactive) |
| Cc1nn(C(=O)N2CCOCC2)c(C)c1C | 102% (inactive) |
| CCN1CCN(Cc2ccc(OCc3ccccc3)cc2)CC1 | 96.5% (inactive) |
| O=C(Nc1cccc(C(F)(F)F)c1)/C(=C\c1ccco1)NC(=O)c1cccs1 | 84.9% (inactive) |
| CSc1n[nH]c(NCc2cccs2)n1 | 97.2% (inactive) |
| Nc1nnc(SCc2ccc(Cl)cc2)s1 | 89.9% (inactive) |
| COC(=O)c1cc(OC)c(OC)cc1NC(=O)c1ccccc1 | 96.4% (inactive) |
| C=CCNC(=O)c1ccccc1NC(=O)c1ccccc1C | 92.4% (inactive) |
| CN1CCN(c2nc(N3CCN(c4ccccc4)CC3)ncc2F)CC1 | 81.6% (inactive) |
| O=C(c1ccc2c(=O)n(CC3CCCO3)c(=S)[nH]c2c1)N1CCN(c2ccccc2)CC1 (centres undefined) | 94% (inactive) |
| Cc1ccc(CNc2ccc(O)cc2)cc1 | 98.5% (inactive) |
| OC1(c2cccc(C(F)(F)F)c2)CCN(c2ccc(-c3ccccc3)nn2)CC1 | 92.9% (inactive) |
| COc1cc2c(cc1OC)C1(Nc3c-2c(C)nn3-c2ccccc2)C(=O)Nc2ccccc21 (centres undefined) | 91.2% (inactive) |
| CCOc1ccccc1NC(=O)Cn1cnc2c(nnn2-c2cccc(OC)c2)c1=O | 96.3% (inactive) |
| O=C(COc1ccc(/C=N/NC(=O)c2cc3ccccc3o2)cc1Cl)Nc1ccccc1 | 87.9% (inactive) |
| O=C(NCc1ccc2c(c1)OCO2)c1ccc2c(c1)C(=O)N(CC1CCCO1)C2=O (centres undefined) | 98.1% (inactive) |
| CCOC(=O)C1=C(C)NC(=S)N(C(C)=O)C1c1ccc(Cl)cc1 (centres undefined) | 82.1% (inactive) |
| CCC(Sc1nc2sc(C(=O)OC)c(C)c2c(=O)n1N)C(=O)N(CC)CC (centres undefined) | 89.6% (inactive) |
| N#CC(c1ccc(Cl)nn1)c1ccc(Cl)cc1Cl (centres undefined) | 90.3% (inactive) |
| COc1ccc(CCN2C(=O)CN(Cc3ccccc3)CC2=O)cc1OC | 89.9% (inactive) |
| CC(=O)c1c(C)nc(-c2ccc(Cl)cc2Cl)n1O | 103% (inactive) |
| CCOC(=O)Nc1ccc(C)cc1Br | 100% (inactive) |

| Compound | viability |
| --- | --- |
| Cc1cc2ncn(C(=O)N3CCC(C)CC3)c2cc1C | 104% (inactive) |
| Cc1cc(NC(=O)CSc2nc(-c3cccnc3)ccc2C#N)no1 | 106% (inactive) |
| O=C(CSc1nnc(-c2ccccc2Cl)o1)Oc1ccc(Br)cc1 | 98.8% (inactive) |
| Cc1cccc(CS(=O)(=O)c2nnc([C@H](Cc3ccccc3)NC(=O)OC(C)(C)C)o2)c1 | 93.7% (inactive) |
| O=C(Nc1cccc(C(F)(F)F)c1)C12CC3CC(CC(C3)C1)C2 | 89.8% (inactive) |
| Cc1cc(NC(=O)CN2CCN(c3ccc(O)cc3)CC2)no1 | 86.1% (inactive) |
| Cc1ccc(C(=O)c2coc3c2C(=O)C(=O)c2ccccc2-3)cc1 | 96.7% (inactive) |
| COCCN1C(=O)c2oc3ccccc3c(=O)c2C1c1ccc(OC)c(OC)c1 (centres undefined) | 84.9% (inactive) |
| O=C(NC(=S)Nc1ccc2c(c1)OCO2)c1ccc(Cl)cc1 | 83.4% (inactive) |
| CCN(CC)c1ccc(N=Cc2ccc(N(CC)CC)cc2O)cc1 | 95.8% (inactive) |
| Cc1ccc(C(=O)Nc2ccccc2C(=O)NC(C(=O)O)C(C)C)cc1 (centres undefined) | 95.5% (inactive) |
| Cc1cc(NS(=O)(=O)c2ccccc2)cc(Cl)c1O | 93.7% (inactive) |
| O=C(Nc1cccc2ccccc12)N1CCN(Cc2ccc3c(c2)OCO3)CC1 | 97.6% (inactive) |
| CCCCn1c(=NC(=O)c2ccco2)c(C(=O)OCC)cc2c(=O)n3ccccc3nc21 | 72.2% (inactive) |
| CS(=O)(=O)c1nc(-c2cccs2)cc(C(F)(F)F)n1 | 97.9% (inactive) |
| COCCNC(=O)NC1(C(F)(F)F)Oc2ccc(Cl)cc2O1 (centres undefined) | 87.3% (inactive) |
| O=C(NCc1ccc(F)cc1)C1C2C=CC3(CN(Cc4cccnc4)C(=O)C13)O2 (centres undefined) | 102% (inactive) |
| COc1ccc(S(=O)(=O)CCC(=O)N(C)c2ccc(OC)cc2OC)cc1 | 81.1% (inactive) |
| Cc1c(Cl)ccc2sc(NC(=O)CN3C(=O)c4ccccc4C3=O)nc12 | 103% (inactive) |
| CCCCN(C)C(=O)C1CCC(=O)N(c2cc(OC)c(OC)c(OC)c2)C1c1ccc(OC)cc1 (centres undefined) | 94.9% (inactive) |
| CCCCS/C(N)=N/N=C/c1ccccc1O | 90.8% (inactive) |
| N/C(=N\c1nc(C(F)(F)F)cc(=O)[nH]1)Nc1ccc(Cl)cc1 | 91.2% (inactive) |

| Compound | viability |
| --- | --- |
| COc1ccc(N2CCN(C(c3cc(OC)ccc3OC)c3nnnn3CC3CCCO3)CC2)cc1 (centres undefined) | 86.8% (inactive) |
| N/C(=N\OC(=O)C12CC3CC(CC(C3)C1)C2)c1ccccc1 | 86.5% (inactive) |
| Cc1cc(C)c2c(=O)n(CC(=O)N3CCC(Cc4ccccc4)CC3)sc2n1 | 95.1% (inactive) |
| COC(=O)CN1C(C)=Nc2ccc(Br)cc2C1c1ccccc1 (centres undefined) | 89.8% (inactive) |
| CCCC/C(C)=N\NC(=O)CNS(=O)(=O)c1ccc([N+](=O)[O-])cc1 | 111% (inactive) |
| CCCC(=O)Nc1sc2c(c1C#N)CCCCC2 | 93.2% (inactive) |
| Oc1ccc(C=Nc2ccc3ncccc3c2)c(O)c1 | 86.3% (inactive) |
| CCCCN1C[C@H](O)[C@@H](O)[C@H](O)[C@H]1CO | 92% (inactive) |
| COc1cccc2cc(C(=O)N(C)C)c(=O)oc12 | 89.8% (inactive) |
| CC1CCN(CC(=O)N2c3ccccc3CCc3ccccc32)CC1 | 94.3% (inactive) |
| CCOc1ccc(C2/C(=C(\O)c3c(C)[nH]c(C(=O)OC)c3C)C(=O)C(=O)N2CCN(C)C)cc1 (centres undefined) | 105% (inactive) |
| O=C(NCc1ccccn1)c1c(O)c2cccc3c2n(c1=O)CC3 | 88% (inactive) |
| COC(C)(C)[C@H](O)COc1c2ccoc2cc2oc(=O)ccc12 | 97.6% (inactive) |
| Nc1c(NCCN2CCOCC2)c2ccccc2oc1=O | 88.3% (inactive) |
| O=C(Nc1cccc(-c2nnc(-c3ccccc3)o2)c1)C1CCCCC1 | 94% (inactive) |
| COc1ccc(C(C)=O)cc1CSc1nc2ccccc2o1 | 94% (inactive) |
| O=C(Nc1cccc2ccccc12)c1onc2c1CCCC2 | 94.1% (inactive) |
| CNC(=O)C1C(=S)NC(N)=C(C#N)C1c1ccccc1 (centres undefined) | 90.6% (inactive) |
| CC(C(=O)NC(=O)NCc1ccccc1)N1C(=O)c2ccccc2C1=O (centres undefined) | 98.9% (inactive) |
| CCOC(=O)c1c(-c2ccc(C)cc2)csc1NC(=O)/C(C#N)=C/c1ccc(O)c(OC)c1 | 93.9% (inactive) |
| CCN(CC)S(=O)(=O)c1ccc(NC2CCCc3ccccc32)nc1 (centres undefined) | 93.2% (inactive) |
| Cc1ccc(C(=O)NCCc2nnc(SCC(=O)Nc3nc(-c4ccccc4)cs3)n2C)cc1 | 87.6% (inactive) |

| Compound | viability |
| --- | --- |
| CCn1c(CNc2ccc(OC)cc2)nnc1SCC(=O)c1ccc(OC)cc1 | 86.7% (inactive) |
| CCN(CC)c1ccc(NC2=C(Cl)C(=O)c3ccccc3C2=O)cc1 | 89.3% (inactive) |
| CCCC(=O)Nc1ccc(C)c(O)c1 | 87.6% (inactive) |
| CCn1c(Cc2ccc(OC)cc2)nnc1SCC(=O)Nc1cccc(C(=O)OC)c1 | 95.5% (inactive) |
| Cc1sc2c(=O)n3c(nc2c1C(=O)NCCCN1CCOCC1)CCCCC3 | 83.3% (inactive) |
| CC(=O)ON1C(C)(C)CC(OC(=O)c2ccccc2)CC1(C)C | 91.2% (inactive) |
| O=C(COC(=O)c1cccnc1Nc1cccc(C(F)(F)F)c1)NCc1ccc2c(c1)OCO2 | 100% (inactive) |
| CC(C)c1cc(=O)oc2c3c4c(cc12)CCCN4CCC3 | 88.1% (inactive) |
| CNC(=S)N/N=C(\C)c1ccc(N2CCOCC2)cc1 | 95.4% (inactive) |
| O=S(=O)(NCCc1csc(-c2cccnc2)n1)c1ccc2c(c1)OCCO2 | 100% (inactive) |
| COc1ccc(CCn2c(N)c(C(=O)NCc3ccco3)c3nc4ccccc4nc32)cc1OC | 82.2% (inactive) |
| C=CCNc1nnc(SC2CC(=O)N(c3ccc(OC)cc3)C2=O)s1 (centres undefined) | 99.3% (inactive) |
| OCCn1c(C(F)(F)F)nc2ccccc21 | 104% (inactive) |
| O=C(Nc1ccccc1Cl)NC1(C(=O)N2CCCC2)CCCCC1 | 106% (inactive) |
| O=C(N/N=C/c1ccc(O)c(O)c1O)/C(=C/c1ccc([N+](=O)[O-])cc1)NC(=O)c1ccccc1 | 81.5% (inactive) |
| Cc1ccccc1NC(=O)c1ccc2c(c1)OCCO2 | 91.1% (inactive) |
| O=C(NNc1nc2cc3c(cc2s1)OCO3)c1cccc(F)c1 | 92.5% (inactive) |
| COc1cccc(OCC(=O)NN=C2c3ccccc3-c3ccccc32)c1 | 105% (inactive) |
| COc1ccc(C(=O)OC2CCN(c3ncc(C(F)(F)F)cc3Cl)CC2)cc1 | 97.8% (inactive) |
| O=C1[C@H]2[C@H]3[C@H](O)[C@H](O)C/C(=N\OC[C@@H](O)COCc4ccco4)[C@@H]3CC[C@H]2C(=O)N1c1ccc(F)cc1F | 107% (inactive) |
| COC(=O)COc1ccc(S(=O)(=O)NCc2ccncc2)cc1 | 111% (inactive) |
| c1ccc2c(c1)CCCC2C1=NCCN1 (centres undefined) | 94.9% (inactive) |

| Compound | viability |
| --- | --- |
| CC(C[N+](C)(C)C)OC(N)=O (centres undefined) | 102% (inactive) |
| CCOc1c(OC)ccc2c3c(c(=O)oc12)CCCC3 | 95.5% (inactive) |
| OC1C2CN3CCN(C2)CC1(Cc1ccccc1)C3 (centres undefined) | 88.9% (inactive) |
| Cc1cc(NC(=O)c2sc(Nc3cccc(C(F)(F)F)c3)nc2N)no1 | 86.6% (inactive) |
| Cc1[nH]nc2c1C(c1ccsc1C)C(C#N)=C(N)O2 (centres undefined) | 89.2% (inactive) |
| CCC(C)C1C(C#N)=C(N)Oc2n[nH]c(C)c21 (centres undefined) | 80.5% (inactive) |
| CCOC(=O)N1CCN(C(=O)c2nn(-c3ccc(C)cc3)c(=O)c3c2c2ccccc2n3C)CC1 | 89.2% (inactive) |
| COc1ccc(C(=O)OCC(=O)c2cc(OC)ccc2OC)c(OC)c1 | 89.9% (inactive) |
| CCOc1ccc(N(CC(=O)NC2CCCCCC2)S(=O)(=O)c2c(C)noc2C)cc1 | 96.9% (inactive) |
| CCCCCn1c(Sc2ccccc2)nc2c1c(=O)[nH]c(=O)n2C | 81.8% (inactive) |
| CCN(CCNC(=O)Nc1ccc(Cl)cc1)c1ccccc1 | 99.6% (inactive) |
| O=C(c1nnc(Cc2ccc(Cl)cc2)o1)N1CCc2ccccc2C1 | 98.8% (inactive) |
| CN(C)S(=O)(=O)c1cccc(NC(=O)COC(=O)c2cccc(S(=O)(=O)N3CCc4ccccc4C3)c2)c1 | 96.8% (inactive) |
| CCOC(=O)c1[nH]c2ccc(OC)cc2c1NC(=S)N1CCN(c2ccccc2)CC1 | 88.3% (inactive) |
| Cc1cc(C)n(C(=O)CNc2ccc(C)c(C)c2)n1 | 92.2% (inactive) |
| O=C(NCc1ccco1)C1CCN(S(=O)(=O)Cc2ccccc2)CC1 | 98.2% (inactive) |
| COc1ccc(Nc2oc(COc3ccc(Cl)cc3)nc2C#N)cc1 | 90.4% (inactive) |
| COc1ccc(-c2cc(C(F)F)n3ncc(C(=O)n4ccnc4C)c3n2)cc1 | 89.9% (inactive) |
| COC(=O)C1=C(C)N(c2ccc(F)c(Cl)c2)C(=O)C1 | 82.7% (inactive) |
| COc1cc(SC#N)ccc1N=Cc1c(C)[nH]n(-c2cccc3ccccc23)c1=O | 82.9% (inactive) |
| COc1ccccc1CN=Cc1[nH]c2ccc(Br)c(Cl)c2c1O | 89.1% (inactive) |
